Screens: PubChem, The Scripps Research Institute Molecular Screening Center
FBW7 act: FBW7 E3 ligase activators, primary screen, biochemical, AlphaScreen, human. F-box/WD repeat-containing protein 7 (Homo sapiens), Q969H0. AlphaScreen FBW7–phospho-cyclin E peptide binding, activator screen. normalized activity (activation), % at 26.1 µM. actives 0.13% (n = 650,000). AID 1259310, 2017; in the data active = normalized activity above about 1.9%;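 also: purified mutant Fbw7 with reduced substrate affinity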
GPR151 activ: activators of human GPR151, primary screen, cell-based, PathHunter beta-arrestin, luminescence. G-protein coupled receptor 151 (Homo sapiens), Q8TDV0. PathHunter beta-arrestin GPR151 cells. activation, % at 11.2 µM. actives 1% (n = 650,000); in the data active = activation above about 4.9%
TEAD-YAP block: TEAD-YAP interaction inhibition, primary screen, TEAD-YAP interaction inhibitor project, luminescence, HEK-TIYL cells; TEAD-Gal4/YAP UAS-luciferase luminescence; inhibition, % at 9.12 µM; actives 1.4% (n = 640,000); AID 1259422, 2018; in the data active = inhibition above about 32%
MITF primary: MITF inhibitors, primary screen, biochemical, AlphaScreen, human; Microphthalmia-associated transcription factor (Homo sapiens), O75030; AlphaScreen MITF homodimerization, bead proximity signal; inhibition, % at 2.6 µM; actives 0.91% (n = 650,000); AID 1259374, 2018; in the data active = inhibition above about 50%
Target sequence (O75030 whole entry, looked up): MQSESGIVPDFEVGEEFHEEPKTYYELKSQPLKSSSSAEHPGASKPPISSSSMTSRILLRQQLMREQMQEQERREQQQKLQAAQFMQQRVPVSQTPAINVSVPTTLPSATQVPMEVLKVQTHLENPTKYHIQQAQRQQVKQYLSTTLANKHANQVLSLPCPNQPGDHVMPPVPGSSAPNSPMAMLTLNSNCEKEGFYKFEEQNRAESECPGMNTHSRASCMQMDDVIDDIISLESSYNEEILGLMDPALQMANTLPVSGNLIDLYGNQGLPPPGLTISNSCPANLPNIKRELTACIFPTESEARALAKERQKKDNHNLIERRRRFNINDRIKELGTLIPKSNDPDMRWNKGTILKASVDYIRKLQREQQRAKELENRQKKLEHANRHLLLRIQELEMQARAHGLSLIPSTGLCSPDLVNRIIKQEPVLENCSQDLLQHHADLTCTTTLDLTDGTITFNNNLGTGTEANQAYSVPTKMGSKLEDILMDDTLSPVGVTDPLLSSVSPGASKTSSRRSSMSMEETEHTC
Numbers stand for hits; . = inactive. Compounds with a hit are over-represented: about 3.5% of the library has one in this group of screens.

SMILES	FBW7 act	GPR151 activ	TEAD-YAP block	MITF primary
CC1=C([N+](=O)[O-])CS(=O)(=O)/C1=C\c1ccccc1	.	.	.	.
CC(C)(C)c1ncn(-c2ccc(Nc3nccc(-c4cncc(N5CCOCC5)c4)n3)cc2)n1	.	.	74	.
Cc1cncc(NC(=O)c2cc(N3CCOCC3)cc(-n3cc(NC(=O)Cc4ccccc4)cn3)c2)c1	.	.	39.9	.
Cc1ccn2cc(-c3ccccc3)nc2c1	.	.	77	.
CCOC(=O)c1c(/N=c2\oc3c(OC)cccc3cc2C(=O)Nc2cccc(C)c2)sc2c1CCCC2	.	.	.	.
COc1ccc(Br)cc1/C=N/N=C(N)N	.	.	42	.
COc1cccc(NC(=S)NC(=O)/C=C/c2ccco2)c1	.	.	.	.
Cc1nc2sc(C(=O)Nc3ccc(F)cc3)c(C)c2c(=O)[nH]1	.	.	.	.
COc1ccc(C(=O)Nc2nc3c(s2)CCCC3)c(OC)c1OC	.	.	62	.
CCC(=O)NC(c1ccccc1OC)c1ccc2cccnc2c1O (stereo not given)	.	.	44	.
O=C(O)/C=C/c1cccc(-c2cnc3ccc(NC4CCOCC4)nn23)c1	.	.	.	.
CCN1/C(=C/c2ccc3cc(C)ccc3[n+]2CCO)Sc2ccccc21	.	.	58.0	.
O=C(COc1ccc(Cl)cc1Cl)NCc1n[nH]c(=S)n1-c1ccccc1	.	.	.	.
COc1ccc(C(=O)Nn2c(SCC(=O)c3ccccc3)nc3ccccc3c2=O)cc1	.	.	70	.
CCOc1ccc(NC(=O)c2ccc(F)c(S(=O)(=O)N(CC)Cc3ccccc3)c2)cc1	.	.	62	.
COc1cccc(C(=O)C[n+]2cc(-c3ccc(F)cc3)n(C)c2N)c1	.	.	85	.
CCN(CC)C(=O)C1CCCN(c2nc(C)cc(NCc3cccc(C(F)(F)F)c3)n2)C1 (stereo not given)	.	.	35	.
CCN(CC)c1ccc2cc(-c3ccccn3)c(=O)oc2c1	2.7	.	93	.
CCOCCn1c(=NC(=O)c2cccc(OC)c2OC)sc2ccccc21	.	.	74.2	.
CCCCC(=O)Nc1nc(-c2cc(C)ccc2C)cs1	.	.	.	.
COc1cccc(C(=O)/C=C\Nc2ccc3c(c2)OCO3)c1	.	.	85.4	.
CCC(C)NC(=O)C1CC(Cc2cccc(OC)c2)=NO1 (stereo not given)	.	.	.	.
CC1=NN(c2nc3ccccc3s2)C(=O)/C1=C(\C)N(C)C	.	.	43	.
CNS(=O)(=O)c1ccc(NC(=O)/C=C/c2ccco2)cc1	.	.	.	.
CCOC(=O)c1cc(N2C(=O)C3C4C=CC(C4=C(C)C)C3C2=O)ccc1Cl (stereo not given)	.	.	.	.
SMILES	FBW7 act	GPR151 activ	TEAD-YAP block	MITF primary
C/C(CC(=O)NCc1ccccc1)=N\NC(=O)Cc1ccc(-c2ccccc2)cc1	.	.	.	.
COc1cc(Cl)c(C)cc1NC(=O)COC(=O)c1cc(O)[nH]c(=O)c1	.	.	.	62.8
COc1ccc(OC)c(C(=O)CSc2ncn[nH]2)c1	.	.	.	.
CCOC(=O)c1cc2c(c(CSc3nc4ccccc4c(=O)n3Cc3ccccc3)c1)OCOC2	.	.	.	.
CCN1C(=O)/C(=c2\sc3nc(-c4ccccc4OC(C)=O)nn3c2=O)c2ccccc21	.	.	.	.
COc1ccc(C2CC(c3c(O)cc(C)oc3=O)=NCCS2)c(OC)c1 (stereo not given)	.	.	42	.
OC(CNCCCN1CCOCC1)COC(c1ccc(F)cc1)c1ccc(F)cc1 (stereo not given)	.	.	.	.
O=C(O)C1CCCCC1C(=O)Nc1ccc(Oc2cccc3ccccc23)cc1 (stereo not given)	.	.	71	.
CC(C)C(=O)Nc1cnc2cnc(-c3cnn(Cc4ccccc4)c3)cn12	.	.	.	.
Nn1c(CSc2nc3ccccc3o2)nnc1CSc1nc2ccccc2o1	.	.	.	.
COc1cccc(CN2CCN(C/C=C/c3ccccc3)CC2CCO)c1 (stereo not given)	.	.	.	.
COc1ccc(S(=O)(=O)Nc2cc(F)ccc2C)cc1	.	.	52.5	.
Oc1ccccc1-c1nnc2n1N=C(c1ccc(F)cc1)CS2	.	.	.	.
CC(O)c1ccc(N2Cc3ccccc3C2=O)cc1 (stereo not given)	.	.	56	.
Cc1cc(C)n2nc(C(=O)Nc3nc4ccccc4[nH]3)nc2n1	.	.	.	.
CCOc1ccc(CN2CCN(Cc3ccc(SC)cc3)CC2)cc1	.	.	.	.
CCCCSc1nc2ccsc2c(=O)n1-c1ccc(Cl)cc1	.	.	.	.
O=C(O)CCCNC(=O)c1ccccc1	.	.	.	.
CCCCC[n+]1c(/C=C2\Sc3ccccc3N2CC)ccc2ccccc21	.	.	83.1	.
O=C(Cn1cnc([N+](=O)[O-])c1[N+](=O)[O-])Nc1ccc(Cl)cc1	.	.	87	.
CC(C)CNS(=O)(=O)c1ccc(CCC(=O)N2CCN(c3ccc(F)cc3)CC2)cc1	.	.	40	.
CCC(/C=C1\Sc2ccccc2N1CC)=C\c1sc2ccccc2[n+]1CC	.	.	82	.
COC(=O)Cc1nc(Nc2ccccc2)c2c(C)c(C)sc2n1	.	.	.	.
CCOc1ccc2nc(-c3ccccc3)c(-c3ccccc3)nc2c1	.	.	.	.
COc1cc(Br)cc(/C=N/NC(=O)c2cc(C)[nH]n2)c1O	.	.	.	55
SMILES	FBW7 act	GPR151 activ	TEAD-YAP block	MITF primary
COc1ccc(-c2cn3ccccc3n2)cc1F	.	.	54.7	.
COc1cc(CN2CCN(S(=O)(=O)c3ccc(F)cc3)CC2)cc(OC)c1O	.	.	.	.
CC(=O)NC(=O)c1cc2ccccc2oc1=Nc1ccc(Cl)cc1	.	.	.	.
COc1ccc(Cl)cc1NC(=O)c1c(O)c2ccccc2[nH]c1=O	.	.	.	.
Clc1ccc(N2CCN(Cc3ccoc3)CC2)cc1	.	.	.	.
O=C1COc2ccc(C(=O)O)cc2N1	.	.	.	.
COC(=O)C1=C(N)Oc2cc(C)n(CC3CCCO3)c(=O)c2C1c1ccc(Cl)cc1 (stereo not given)	2.3	.	.	.
Cc1cc(Cl)ccc1NC(=O)CN(Cc1ccccc1)S(=O)(=O)c1ccccc1	.	.	.	.
Cc1ccc(C)c(OCCCN2CCOCC2)c1	.	.	.	.
Cc1cccc(C(C)(C)C)c1OCCOCCN1CCOCC1	.	.	.	.
CCOC(=O)c1oc2ccccc2c1NC(=O)C1CCN(S(=O)(=O)c2ccc(Cl)cc2)CC1	.	.	.	.
COc1cc(/C=N/NC(=O)c2cc(C)[nH]n2)c(Br)c(Br)c1O	.	.	.	.
COc1ccc(CCn2c(SCC(=O)c3ccc(Cl)cc3)nc3ccsc3c2=O)cc1OC	.	.	.	.
